# Measured values: the supplement of paper PMC6555819
# Experiments:
# Assay in all cases: PBM binding z-score (relative to random genomic background probes); higher = stronger binding; sequences stand for … in GC…GCGATTGACAGCGTAGAATGAAGG
# [1] = system: PPARg:RXRa DBDmut IVT, anti-RXR (DBD mutation: RXRa K156A/R161A, NR concentration 270 nM, RXRa partner concentration 90 nM)
# Procedure, shortened: (§1)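 Binding z-scores take random background probes as their reference. They come from custom Agilent 4×180K protein-binding microarrays incubated 1 h with ligand-free nuclear receptor dimers, with antibodies against each partner (one per run) detecting binding. Scanned fluorescence was regression-normalized.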
# [2] = system: PPARg:RXRa IVT, anti-PPARg (NR concentration 270 nM, RXRa partner concentration 90 nM)
# Procedure, shortened: as §1
# [3] = system: PPARg DBDmut:RXRa IVT, anti-PPARg (DBD mutation: PPARg1 K132A/R137A, NR concentration 270 nM, RXRa partner concentration 90 nM)
# Procedure, shortened: as §1
# [4] = system: PPARg DBDmut IVT, anti-PPARg (DBD mutation: PPARg1 K132A/R137A, NR concentration 270 nM)
# Procedure, shortened: as §1
# [5] = system: PPARg homodimer (NR concentration 180 nM)
# Procedure, shortened: as §1
# [6] = system: PXR:RXRa (NR concentration 270 nM, RXRa partner concentration 90 nM)
# Procedure, shortened: as §1
# [7] = system: PXR homodimer (NR concentration 270 nM)
# Procedure, shortened: as §1
# [8] = system: RARa:RXR (NR concentration 270 nM, RXRa partner concentration 90 nM)
# Procedure, shortened: as §1
# [9] = system: RARa homodimer (NR concentration 270 nM)
# Procedure, shortened: as §1
# [10] = system: RARb:RXRa (NR concentration 270 nM, RXRa partner concentration 90 nM)
# Procedure, shortened: as §1
# [11] = system: RARb homodimer (NR concentration 270 nM)
# Procedure, shortened: as §1
# [12] = system: RARg:RXRa (NR concentration 270 nM, RXRa partner concentration 90 nM)
# Procedure, shortened: as §1
# [13] = system: RARg homodimer (NR concentration 270 nM)
# Procedure, shortened: as §1
# [14] = system: RXRa DBDmut IVT, anti-RXR (DBD mutation: RXRa K156A/R161A, NR concentration 90 nM)
# Procedure, shortened: as §1
# [15] = system: RXRa homodimer (NR concentration 180 nM)
# Procedure, shortened: as §1
# [16] = system: THRa:RXRa (NR concentration 90 nM, RXRa partner concentration 90 nM)
# Procedure, shortened: as §1
# [17] = system: THRa homodimer (NR concentration 90 nM)
# Procedure, shortened: as §1
# [18] = system: VDR:RXRa (NR concentration 270 nM, RXRa partner concentration 90 nM)
# Procedure, shortened: as §1
# [19] = system: VDR homodimer (NR concentration 270 nM)
# Procedure, shortened: as §1
Sequence,PBM binding z-score [1],PBM binding z-score [2],PBM binding z-score [3],PBM binding z-score [4],PBM binding z-score [5],PBM binding z-score [6],PBM binding z-score [7],PBM binding z-score [8],PBM binding z-score [9],PBM binding z-score [10],PBM binding z-score [11],PBM binding z-score [12],PBM binding z-score [13],PBM binding z-score [14],PBM binding z-score [15],PBM binding z-score [16],PBM binding z-score [17],PBM binding z-score [18],PBM binding z-score [19]
GCTTACGGGGCAAAGGTTATAGCATGAATAGAAT,3.33,4.27,0.825,1.35,2.67,2.99,0.0717,4.63,0.155,2.32,1.58,3.73,1.43,1.11,4.42,1.89,-0.425,2.08,-0.046
CCAGACACGTGAGAAGGTAACTCAGCCTCGATTA,-0.227,-0.531,-0.51,-0.51,0.168,-0.212,0.145,-0.206,0.356,-0.318,-0.118,0.0186,0.206,0.268,0.0109,-0.00448,-0.0296,-0.39,0.0283
CGTACAAGGTCATAGGAGGTCAGTGAAGACAGAT,3.97,5.5,1.11,0.76,3.74,6.82,3.5,5.66,1.72,5.44,5.45,6.72,7.17,4.16,6.75,5.49,3.23,6.79,4.19
ATTTCTAGGTAAAAGTTCAGTGAATCCCGAGGAT,4.32,5.47,1.89,3.02,2.19,2.38,2.31,2.04,1.29,2.81,2.3,2.15,2.03,1.21,1.88,1.64,0.543,1.77,2.1
CCGACTGGGGCAAGATTACCATAACGCACAGCCA,2.97,2.41,-0.0501,-0.549,-0.195,-0.741,-0.382,-0.513,-0.747,0.315,0.349,0.185,0.477,-0.0134,0.0853,-0.474,-0.565,-0.621,-0.566
GGAGCGAGGGCAAGTTGATAGCAGAGTTTGATGG,0.723,0.346,-0.895,-0.911,0.261,0.533,0.345,0.395,-0.343,2.56,1.55,1.41,1.95,2.04,0.51,0.876,0.0322,0.407,1.48
GCAGACAGGTGAAACGCGGGTAACTCAGGGTGGC,1.2,0.724,-0.459,-1.01,-0.647,-0.0302,-0.747,0.318,-0.909,0.691,0.366,0.785,0.319,-0.6,0.631,1.64,-0.533,-0.339,-0.362
GCTCGGAAGACAAGGTCAGAGCTTTGTCCGTAGA,0.0129,0.063,-0.999,-2.1,0.392,1.41,-0.453,1.9,-0.69,2.58,2.34,2.28,1.86,0.349,2.11,2.52,0.95,0.859,0.19
GCATATAGGTAAAACAAGGTGAAAGTCCGATTGT,3.96,3.34,0.889,0.508,0.332,0.851,-0.261,1.85,-0.0924,0.432,0.61,0.353,0.33,0.273,0.55,4.2,0.967,0.401,0.035
ACTATTAGTTGAGACGAGGGCAACAGATAGGTTG,0.565,0.556,0.565,1.23,0.704,1.13,0.384,0.971,0.692,0.75,1.17,0.793,0.969,0.472,0.663,2.42,0.255,0.625,1.15
ACTAGCAGGCCAAGGGTCACCCAAGATTAGTCCG,1.04,4.15,0.826,-0.393,2.65,3.94,-0.00443,5.22,1.35,3.62,3.96,4.79,4.32,0.27,4.91,3,0.576,3.3,0.895
CCTGCTAGGTCAATGGTTAGCTAAAGCAGCTCGC,4.4,3.57,-0.722,-1.05,0.942,0.745,-0.456,1.29,-0.0432,3.74,2.6,3.3,3.9,1.65,1.78,2.11,0.48,0.802,-0.158
CAAATTAGGTCAAGAGGTCAAAGTCCGCTTCCCG,8.5,8.22,3.42,1.71,8.6,6.49,3.51,8.33,5.28,5.74,5.68,8.43,7.88,3.08,8.85,4.42,2.88,6.35,5.32
CCTAGTTAGTCAGGAGGTCACACACCGGATATGA,1.08,2.35,1.22,0.693,3.69,4.33,1.96,4.59,2.45,3.69,4.28,4.25,3.72,1.38,4.86,3.74,2.73,3.97,3.01
AGAACGAGGGCAATGAGTTGATACCACGGGTGGC,3.03,2.47,0.451,0.33,0.443,1.66,5.24,0.38,-0.193,2.19,0.985,1.02,1.7,2.06,0.987,0.993,-0.484,5.25,3.27
